Assay outcomes (PubChem BioAssay)
Hits are enriched below; roughly 8.1% of the tested compounds scored in any of these assays.
Epigenetic reg = regulators of epigenetic silencing causing reporter derepression in mouse cells; murine LDR cells, GFP reporter derepression, 30 h; Potency, µM (top dose mostly 53.9 µM), without a hit: at the highest dose GFP activation, most hits filed as activators; 280,000 tested, 0.2% active; also: % of control where 0% means no effect; nearly all actives have a fitted effect of over 60% in size
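Reporter derepression read as number of fluorescent GFP-positive objects, 20-120 um in size, counted by laser-scanning cytometer. Mouse LDR line with an epigenetically silenced CMV-GFP locus; compound incubation 30 h, 37 C.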
ClpP mod = qHTS Assay for Activators of ClpP; purified B. subtilis ClpP, FRET peptide cleavage, 20 min; ATP-dependent Clp protease proteolytic subunit (Bacillus subtilis (strain 168)), P80244; AID 651965, 2013; 340,000 tested, 1.9% active; Potency, µM (highest dose often 57.5 µM), for the others: top-dose activity change, negative = active; active = well fitted falling curve with a large enough effect; inconclusive = small, poorly fitted or top-dose-only effect; inactive = no such curve, though single readings can be large or run the other way; also: the source files actives as falling curves though it sought activators and does not explain the sign; nearly all actives have a fitted effect of over 65% in size
Target sequence (P80244 whole entry, looked up): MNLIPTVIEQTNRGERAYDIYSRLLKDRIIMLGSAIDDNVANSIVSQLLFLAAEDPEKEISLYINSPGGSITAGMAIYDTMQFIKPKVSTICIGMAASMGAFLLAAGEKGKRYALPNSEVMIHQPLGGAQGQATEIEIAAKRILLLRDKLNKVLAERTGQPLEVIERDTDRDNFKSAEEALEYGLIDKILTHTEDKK
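Buffer: 100 mM Tris/HCl pH8, 100 mM KCl, 0.05% low protease BSA, 2.5% glycerol, 0.01% Tween-20. ClpP 10 microg/mL final; 20 min RT; delta FRET normalized to ADEP and DMSO controls.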
PINK1 expr mod = PINK1 expression modulation; PINK1 immunofluorescence, high-content cytometry, 24 h; Potency, µM (titrated, usually from 76.6 µM), for inactives: at the highest dose activation (PINK1 increase), actives largely listed as activators; AID 624263; 410,000 tested, 0.2% active; active = well fitted activation curve with a large enough effect; inconclusive = small, poorly fitted or top-dose-only effect; cell line not stated here; also: % of control where 0% means no effect; nearly all actives have a fitted effect of over 65% in size
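Readout is PINK1 immunofluorescence, quantified alongside mitochondrial, cell and nuclear markers by laser-scanning microplate cytometry. Cells from a stable line were exposed to compound titrations (5 concentrations) for 24 hours, with CCCP controls.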
RORg inh = inhibitors of mouse ROR gamma transcriptional activity. P51450. Drosophila S2 Gal4-RORgamma UAS-luciferase reporter, 20 h. Potency, µM (series often up to 53.6 µM), without a hit: at the highest dose activity change, negative = inhibition, actives largely listed as inhibitors. 310,000 tested, 5.4% active; also: % is scaled to controls: 0 for no effect and ±100 for the full control effect; nearly all actives have a fitted effect of over 60% in size
Target sequence (P51450 whole entry, looked up, the tested form may be a part): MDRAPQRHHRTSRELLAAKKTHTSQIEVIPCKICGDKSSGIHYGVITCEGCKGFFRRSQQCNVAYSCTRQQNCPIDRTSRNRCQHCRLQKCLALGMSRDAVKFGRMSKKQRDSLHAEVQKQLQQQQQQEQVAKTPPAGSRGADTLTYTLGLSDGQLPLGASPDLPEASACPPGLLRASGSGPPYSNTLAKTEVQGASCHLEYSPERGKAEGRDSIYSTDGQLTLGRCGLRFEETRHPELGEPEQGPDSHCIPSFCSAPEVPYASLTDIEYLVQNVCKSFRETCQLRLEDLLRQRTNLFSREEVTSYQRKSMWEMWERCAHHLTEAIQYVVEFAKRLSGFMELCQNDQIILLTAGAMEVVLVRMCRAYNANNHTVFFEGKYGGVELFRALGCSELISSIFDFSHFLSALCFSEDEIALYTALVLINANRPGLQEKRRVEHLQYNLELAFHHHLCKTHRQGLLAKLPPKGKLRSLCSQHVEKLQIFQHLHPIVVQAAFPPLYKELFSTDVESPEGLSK
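Drosophila S2 cells stably expressing Gal4-DBD/mouse RORγ fusion under metallothionein promoter plus UAS-luciferase; compound 1 h, then 700 uM CuSO4 induction for 20 h at ambient temperature; inhibition read as reduced luminescence.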
Sfp PPTase inh = Sfp phosphopantetheinyl transferase inhibition | Potency, µM, inactives show largest response in the series, negative = inhibition, hits mostly inhibitors | Biochemical Sfp PPTase activity, qHTS | 310,000 tested, 3.5% active | Q9F4F7;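 also: the enzyme is Sfp with the accession as filed and its product quenches rhodamine fluorescence; 0% = enzyme reaction without inhibitor and -100% = no enzyme wells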
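Fluorescence-quenching assay: 15 nM Sfp-PPTase preincubated 15 min at room temperature with compound, then 5 uM rhodamine-CoA and 12.5 uM BHQ-2-labelled YbbR peptide added. Fluorescence (ex 525/em 598 nm) read at start and after 30 min; difference gives rate.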
Gal4-VP16 FLuc = inhibits Gal4-VP16 luciferase reporter, ROR gamma counter-screen; Drosophila S2 Gal4-VP16 UAS-luciferase, luminescence, 20 h; Potency, µM (doses to about 53.6 µM), for the others: at the highest dose activity, negative = inhibition, usual class: inhibitors; 310,000 tested, 3.5% active;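 also: Gal4-VP16 expression switched on by copper sulfate through the metallothionein promoter; % is scaled to controls: 0 for no effect and ±100 for the full control effect; nearly all actives have a fitted effect of over 50% in size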
An asterisk follows results filed as active; ? = inconclusive; . = no result shown; [ ] = remark or other dose. Unless noted, calls follow the shape of the dose curve; as a rule, active = well fitted curve in the direction sought with a large enough effect; inconclusive = small, poorly fitted or top-dose-only effect, or another doubt; inactive = no such curve, though single readings can be large; an effect the other way counts as inactive or inconclusive. Potency is read from the fitted curve at half-maximal effect.

SMILES	Epigenetic reg	ClpP mod	PINK1 expr mod	RORg inh	Sfp PPTase inh	Gal4-VP16 FLuc
CCOC(=O)c1c(C)[nH]c(C)c1S(=O)(=O)N(C)CC(=O)Nc1cccc(C(F)(F)F)c1	5.7%	-2.4%	3.0%	.	.	.
CCOC(=O)C(=Cc1ccc(Br)cc1)C(=O)OCC	0.0%	.	-1.7%	14.1µM*	?	?
Cc1cc(C)nc(N2CCC(C(=O)NCCc3ccc(F)cc3)CC2)n1	0.0%	?	12.2%	?	1.4%	-5.7%
CCOC(=O)c1ccccc1NC(=O)c1cn(CC(C)C)c(=O)c2cc(OC)c(OC)cc12	-1.3%	-3.6%	1.2%	.	.	.
CCOc1ccc(CN2CCNC(=O)C2CC(=O)NCc2ccccn2)cc1 (stereo not drawn)	-1.2%	.	3.4%	11.2µM*	10.1%	-7.1%
Cc1ccc(OC(C)C(=O)Nc2ccncc2)cc1 (stereo not drawn)	.	2.1%	1.6%	?	21.8%	17.8µM*
O=C(COc1ccccc1)NCc1n[nH]c(=S)n1-c1ccccc1	3.5%	.	1.7%	-27.8%	2.8%	10.2%
C/C(=N\NC(=O)c1nc2ccccn2c1C)c1cccc([N+](=O)[O-])c1	-0.6%	17.8µM*	0.7%	24.2%	24.8%	3.7%
O=C(O)CSc1nnc(NC(=O)c2ccc3c(c2)OCO3)s1	-2.2%	.	0.3%	12.6µM*	15.4%	12.6µM*
CCN=C(N/N=C/c1ccc([N+](=O)[O-])cc1)SC	-0.8%	-5.2%	-3.3%	41.4%	79.4µM*	11.1%
Cc1cc(C)c(NC(=O)CSc2ccc(-c3cccnc3)nn2)c(C)c1	6.1%	.	-0.9%	?	56.2µM*	-7.4%
COc1ccc(NC(=O)c2cc(C(C)=O)n3ccccc23)cc1	1.5%	-1.1%	-0.6%	.	.	.
O=C(NC1CCCCC1)c1ccc(CSc2nc3cccnc3n2Cc2cccc(F)c2)cc1	1.2%	4.5%	22.8%	.	.	.
Cc1ccc(CNC(=O)c2cc(Sc3ccc(F)cc3F)nc3ccccc23)cc1	0.2%	?	-0.6%	.	.	.
CC1CCN(S(=O)(=O)c2ccc3[nH]cc(C(=O)NCc4ccc(F)cc4)c(=O)c3c2)CC1	-1.1%	-1.9%	2.0%	.	.	.
Cn1c(=O)c2c(ncn2CC(=O)N/N=C/C=C/c2ccco2)n(C)c1=O	0.0%	.	-0.7%	7.7%	14.1µM*	-8.1%
Cc1ccc(NC(=S)NCCC(c2ccccc2)c2ccccc2)c(C)c1	-1.1%	-3.0%	3.6%	3.55µM*	17.1%	-8.7%[0.365 µM]
Cc1cnc(NC(=O)C2COc3ccccc3O2)s1 (stereo not drawn)	-1.2%	-9.6%	1.3%	7.08µM*	5.2%	8.91µM*
Cc1nnsc1C(=O)Oc1ccc(Cl)cc1	0.8%	-2.6%	-1.9%	.	.	.
Cc1c2ccccc2cc[n+]1C	.	4.7%	0.5%	.	.	.
O=C(CCc1ccccc1)NNC(=S)Nc1ccc(F)cc1	-0.2%	0.8%	-0.2%	3.55µM*	15.8%	?
CN(C)c1ccc(C(CN)c2c[nH]c3ccccc23)cc1 (stereo not drawn)	-1.6%	0.2%	-2.0%	23.2%	50.1µM*	-3.0%
CCCOc1cccc(C(=O)Nc2ccc(-c3nc4ccccc4o3)cc2)c1	0.0%	4.1%	9.6%	.	.	.
CCOC(=O)C1=C(C)NC(C)=C(C(=O)OCC)C1c1cn(-c2ccccc2)nc1-c1ccco1	-6.3%	?	7.2%	0.6%	25.6%	-1.5%
O=C(NC(=S)Nc1ccccc1N1CCCCC1)c1ccc(-c2cccc([N+](=O)[O-])c2)o1	2.1%	0.5%	0.1%	0.501µM*	6.8%	2.24µM*
SMILES	Epigenetic reg	ClpP mod	PINK1 expr mod	RORg inh	Sfp PPTase inh	Gal4-VP16 FLuc
Cc1cccc(OCc2nnc(SCCC(=O)O)n2-c2ccccc2)c1	.	-1.8%	-1.0%	-25.8%	50.1µM*	-13.6%
O=C(CC1C(=O)CCCC1=O)c1ccccc1	-0.1%	.	-0.4%	10µM*	?	?
CCOc1ccc(C(=O)N/N=C/c2ccc(-c3ccc(S(=O)(=O)Nc4ncccn4)cc3)o2)cc1	-0.7%	28.2µM*	-0.9%[38.3 µM]	6.4%	-5.3%	11.8%
O=C(O)CN1C(=O)/C(=C\c2cccc(OCc3ccc(Cl)cc3Cl)c2)SC1=S	.	.	4.3%	41.8%	79.4µM*	-2.6%
Cc1ccc(/C=C/C(=O)NCc2cccs2)o1	10.2%	1.0%	-1.0%	20.1%	10µM*	-2.3%
Cc1ccc(-c2cc3c(nn2)-c2ccccc2C3=O)cc1	-1.3%	1.5%	1.3%	1.12µM*	6.0%	2µM*
O=C(N/N=C/c1ccccc1)c1ccc(N2CCOCC2)c([N+](=O)[O-])c1	0.0%	0.8%	-1.6%	?	-9.5%	4.5%
COc1ccc(CNC(=S)Nc2ccccc2Cl)cc1	.	-3.4%	0.0%	17.8µM*	-2.3%	?
O=C(N/N=C/c1ccco1)c1cccc(NC(=O)c2ccccc2Cl)c1	.	.	1.0%	-27.6%	21.6%	13.6%
CC(C)CNC(=O)c1nn(Cc2ccccc2)c(=O)c2ccccc12	.	.	2.1%	7.1%	-21.0%	-3.6%
COc1ccc(-n2nc3ccc(NC(=O)c4ccc(-c5cc(Cl)ccc5Cl)o4)cc3n2)cc1	-0.8%	3.3%	1.0%	.	.	.
CCOc1cc2[nH]c(=S)n(CCCN3CCOCC3)c(=O)c2cc1OCC	-0.8%	-0.3%	-2.2%[38.3 µM]	-13.0%	-8.0%	-17.2%
CSc1ccc(/C=N/Nc2nc(C)cc(=O)[nH]2)cc1	-2.6%	.	4.0%	16.6%	56.2µM*	2.0%
Cc1ccc(C)c(SCC(=O)OC/C(O)=C(\C#N)c2nc3ccccc3[nH]2)c1	?	-8.4%	9.4%	10µM*	9.7%	?
N#Cc1ccccc1NC(=O)CSc1nnc(-c2ccccc2)n1-c1ccccc1	0.9%	-9.8%	0.1%	9.1%	14.6%	19.0%
COc1cccc(Cn2c(=O)c(CCc3ccccc3)nc3cnc(N4CCOCC4)nc32)c1	.	.	0.3%	-22.9%	23.5%	5.6%
CC(=O)c1c(C)[nH]c2ccc(OCC(O)CNCCc3ccccc3)cc12 (stereo not drawn)	.	-3.3%	-0.4%	.	.	.
Cc1ccc(CNC(=O)c2cc3c(=O)n4ccccc4nc3n(Cc3ccco3)c2=N)cc1	4.1%	-24.4%	1.3%	3.16µM*	?	2.82µM*
O=C(NC(=S)N1CCN(c2ccccc2)CC1)c1ccc(S(=O)(=O)N2CCOCC2)cc1	1.1%	-0.2%	-0.2%	0.708µM*	11.2%	0.631µM*
Cc1ccc(NC(=O)CSc2nc3c(cc2C#N)C(=O)CCC3)cc1S(=O)(=O)N(C)C	11.9%	2.5%	17.6%	-5.0%	3.6%	-22.4%
CC(C)(C)OC(=O)CNC(=O)c1nc[nH]c1C(=O)NCc1ccc(CNC(=O)OC(C)(C)C)cc1	.	0.6%	0.8%	?	16.3%	?
